The record followed here is PubChem BioAssay.

“And” between values parts separate entries of the source, which are not always exact repeats. Identical values can stand only once. The source made the active and inactive calls.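 How the source made its calls, unless noted: active means at least 20% inhibition of 6-phosphogluconate dehydrogenase activity; inactive means the rest.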

For experiment [1], the target named is 6-phosphogluconate dehydrogenase, decarboxylating (Homo sapiens) (UniProt P52209). As to the kind of experiment: inhibition of human phosphogluconate dehydrogenase – biochemical, recombinant enzyme, NADPH absorbance, primary screen (AID 1159550). Particulars: recombinant 6PGD, NADPH absorbance 341 nm; at 10 µM; stronger effect = higher value.
Sequence of 6-phosphogluconate dehydrogenase, decarboxylating (Homo sapiens) (P52209 whole entry, looked up): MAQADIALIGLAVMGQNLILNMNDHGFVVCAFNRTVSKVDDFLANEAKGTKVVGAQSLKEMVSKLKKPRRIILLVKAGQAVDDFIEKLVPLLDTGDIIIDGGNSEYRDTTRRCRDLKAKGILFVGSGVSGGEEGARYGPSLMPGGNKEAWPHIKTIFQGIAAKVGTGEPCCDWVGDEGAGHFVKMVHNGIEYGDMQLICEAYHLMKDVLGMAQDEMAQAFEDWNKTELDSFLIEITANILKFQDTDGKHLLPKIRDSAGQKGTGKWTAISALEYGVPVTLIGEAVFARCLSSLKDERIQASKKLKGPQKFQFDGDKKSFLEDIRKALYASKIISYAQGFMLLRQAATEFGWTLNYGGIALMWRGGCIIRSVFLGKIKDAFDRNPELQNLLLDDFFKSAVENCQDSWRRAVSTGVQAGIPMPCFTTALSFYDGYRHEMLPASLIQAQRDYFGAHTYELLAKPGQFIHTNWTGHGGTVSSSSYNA
The nature of experiment [2]: Wnt pathway potentiators raising nuclear beta-catenin – imaging, WNT3A-conditioned medium, mouse C2C12, NPC library, primary screen (AID 1117326; in the data active means nuclear beta-catenin stimulation mostly above about 4.2%, no sharp cut-off; inactive means mostly below about 10%). As to conditions: stronger effect = higher value.
Experiment [3] can be described thus: stimulators of insulin release from INS-1E, primary screen, cell-based, 5 mM glucose, NPC library (AID 1117329;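 active means compound raises insulin release from rat beta cells at 5 mM glucose, no numeric limit stated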). As to conditions: rat INS-1E insulin secretion, at 10 µM, stronger effect = higher value.
Experiment [4] can be described thus: GLP1 release stimulators, primary, NCI-H716, NPC library (AID 1117341;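 active means compound raises GLP1 secretion from the human gut endocrine cells, with no numeric limit stated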). Particulars: NCI-H716 cells, at 10 µM, stronger effect = higher value.
The nature of experiment [5]: P. berghei load reduction in hepatocytes – cell-based, HepG2, luciferase luminescence, HepG2 viability, primary screen (AID 624349; in the data active means parasite load remaining mostly below about 12%, no sharp cut-off; inactive means mostly above about 10%;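 further: 100% = mean of DMSO negative control wells on the same plate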). As to conditions: P. berghei liver stage in HepG2, luciferase luminescence, concentration not given here; parasite load remaining: stronger effect = lower value; viability: measured here: HepG2 viability without parasites.
The nature of experiment [6]: EMT-state selective cytotoxicity in co-culture – imaging, PC-3E GFP, TEM4-18 mCherry, primary screen (AID 1345086;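 active means compounds killing one labelled cell type while sparing the other, by normalised counts and ratio limits, not self-fluorescent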;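 further: cells exposed to compound for 72 h before imaging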;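 on red/green cell ratio (normalised): normalised mesenchymal count divided by normalised epithelial count so high means epithelial killing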). Particulars: PC-3E GFP / TEM4-18 mCherry co-culture, imaging cell counts, at 1 µM.
Experiment [7] can be described thus: viability loss with induced miR-34 in A549 – imaging, A549 dox-inducible miR-34, nuclei and caspase counts, primary screen (AID 1347080;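 active means compounds whose cell count with miR-34 switched on is under 0.7 times the count with it off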). Particulars: A549 miR-34 inducible, Hoechst nuclei count, 48 h.
Experiment [8] can be described thus: growth inhibition of GSK3B-pretreated HCT116 cells – cell-based, CellTiter-Glo, 0.2 to 20 µM (AID 1117336;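 active means compounds lowering colon cancer cell viability after pretreatment blocking the GSK3B kinase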). As to conditions: HCT116 viability after GSK3B inhibitor, at 20 µM, stronger effect = higher value.
Experiment [9] can be described thus: inhibition of endothelial tube formation, primary screen, imaging, VEGF stimulated, CD31 staining, tube area, NPC library (AID 1117340;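 active means compound that reduces growth-factor-driven endothelial tube area in a mixed cell culture, no cutoff stated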). As to conditions: VEGF-stimulated ADSC/ECFC co-culture, at 10 µM, stronger effect = higher value.
A short description of experiment [10]: HCT116 colon cancer cell growth inhibition, primary screen, CellTiter-Glo luminescence, NPC library (AID 1117342;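 active means compounds that lower survival of HCT116 colon cancer cells in the luminescence readout, no numeric limit stated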). As to conditions: at 20 µM (top of the series). (ATP-based viability assays read luminescence as a measure of living cells.)
Experiment [11] is described as follows: reduced SW480 viability measured with CellTiter-Glo, NPC library, primary (AID 1117343;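 active means compounds that lower viability of the colon cancer cells in the luminescence readout, with no numeric limit stated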). Particulars: CellTiter-Glo luminescence; at 20 µM (top of the series).
Experiment [12] is described as follows: NPC library primary testing for decreased DLD-1 cell viability via CellTiter-Glo (AID 1117346;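 active means compounds that lower survival of DLD-1 colon cancer cells in the luminescence readout, no cutoff given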). As to conditions: DLD-1 viability, CellTiter-Glo luminescence; at 20 µM (top of the series).
Experiment [13] has as its system Hepatitis C virus NS3 helicase. Description: blockers of NS3h binding to ssDNA – biochemical, fluorescence polarization, LOPAC1280 library, primary screen (AID 687035; in the data active means inhibition above about 37%). Particulars: Purified HCV NS3 helicase, Cy5-dT15 ssDNA binding fluorescence polarization; stronger effect = higher value; concentration not given here. For orientation: Polarisation of emitted light reports the rotation of a fluorescent probe.

Experiment [14] can be described thus: compounds altering Cy5-DNA-NS3h complex signal – biochemical, LOPAC1280, artefact control for HCV NS3 helicase inhibitor project (AID 687037; call rule not given here). Particulars: Cy5-DNA-NS3h complex fluorescence interference counterscreen. A general note: The purpose of a counterscreen is to sort out artefacts and off-target activity.
Experiment [15] has as its system Aerobactin synthetase IucA (Klebsiella pneumoniae, hypervirulent). As to the kind of experiment: biochemical IucA inhibition screen of LOPAC library by absorbance (AID 1346212; call rule not given here;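 further: 100% = no compound wells and 0% = no enzyme wells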). As to conditions: IucA enzyme assay, absorbance (OD) readout; stronger effect = lower value;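 tested at 8 µM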.
Experiment [16] in a line: galactose survival enhancers in mitochondrial complex I cybrids – cell-based, galactose medium, ATP luminescence, primary screen (AID 1645843;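 active means z-score of at least 1.8 in each of two replicates, scored against plate mean and spread of sample wells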;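 further: positive z means more ATP and so rescue of galactose-driven cybrid death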). As to conditions: complex I mutant cybrid cells, 72 h, stronger effect = higher value.
Experiment [17] is described as follows: compounds altering viability of human ES cells (AID 493140; call rule not given here;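 further: cells exposed to compounds for four days before counting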). As to conditions: human embryonic stem cell survival screen; stronger effect = higher value.
A short description of experiment [18]: MELAS cybrid and Rieske KO viability enhancers – cell-based, MELAS cybrids, Rieske KO mouse fibroblasts, CellTiter-Glo, primary screen (AID 1508586;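 active means mean z-score across replicates of 1.96 or higher in either the MELAS or the Rieske mutant cell line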;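 further: z relative to plate mean and SD of compound and empty wells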). As to conditions: low glucose.
Experiment [19] deals with NAD(+) hydrolase SARM1 (Homo sapiens) (UniProt Q6SZW1). As to the kind of experiment: blocking NAD cleavage by SARM1 SAM-TIR – cell lysate, NAD-Glo luminescence (AID 1508614;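 active means compound whose remaining NAD level is above about 45 nM, limit read from the data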). As to conditions: SAM-TIR HEK293T lysate NADase, at 1 µM, stronger effect = higher value.
Sequence of NAD(+) hydrolase SARM1 (Homo sapiens) (Q6SZW1 whole entry, looked up): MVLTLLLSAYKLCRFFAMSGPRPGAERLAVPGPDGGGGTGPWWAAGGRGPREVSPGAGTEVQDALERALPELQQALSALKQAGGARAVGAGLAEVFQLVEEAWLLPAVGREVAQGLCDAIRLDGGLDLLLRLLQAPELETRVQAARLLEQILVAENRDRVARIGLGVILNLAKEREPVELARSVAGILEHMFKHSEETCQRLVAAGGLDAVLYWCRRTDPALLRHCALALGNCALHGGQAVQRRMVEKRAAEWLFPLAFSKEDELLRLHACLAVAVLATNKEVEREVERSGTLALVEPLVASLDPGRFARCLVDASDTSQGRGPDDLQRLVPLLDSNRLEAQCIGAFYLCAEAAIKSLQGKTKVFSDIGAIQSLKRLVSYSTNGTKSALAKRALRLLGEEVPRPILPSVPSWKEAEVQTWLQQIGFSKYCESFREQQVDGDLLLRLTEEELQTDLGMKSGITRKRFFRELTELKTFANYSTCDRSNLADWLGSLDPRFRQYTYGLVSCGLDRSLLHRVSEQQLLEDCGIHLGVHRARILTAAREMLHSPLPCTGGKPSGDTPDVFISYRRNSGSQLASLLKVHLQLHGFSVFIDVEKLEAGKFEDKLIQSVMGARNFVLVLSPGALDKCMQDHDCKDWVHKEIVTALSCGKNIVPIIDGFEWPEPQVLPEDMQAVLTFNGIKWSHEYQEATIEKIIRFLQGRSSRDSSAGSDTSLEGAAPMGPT
Where [20] appears, read: measured here: relative caspase fold change +Dox/-Dox.
Where [21] appears, read: measured here: total cells with miR-34 induction, stronger effect = lower value.
Setting [22] is: measured here: total cells without miR-34 induction.

Consider `CC[C@H]1/C=C\C=C\C[C@H](C)[C@@H](O)[C@](C)(O)C(=O)[C@H](C)[C@@H](O)C(C)C(=O)[C@H](C)[C@H](O)[C@@H](C)/C=C/C(=O)OC2C(C)[C@H](CC1)O[C@@]1(CC[C@@H](C)[C@@H](CC(C)O)O1)[C@@H]2C` (some centres undefined), for which the inhibition (as a rule, the change of the read-out against control, counted positive when it falls) in experiment [1] was -4.41% (inactive).
With `c1cncc([C@@H]2CCCCN2)c1`, the inhibition in [1] is 4.92% (inactive).
For the compound `COC(=O)c1ccccc1C(=O)OC`, the nuclear beta-catenin stimulation is -1.6% (inactive) in experiment [2] (at 10 µM) and -0.6% in experiment [2] (stimulation, at 2 µM). For the same compound, the insulin secretion stimulation in experiment [3] is 0.5% (inactive). Moreover, in experiment [4], the GLP1 secretion stimulation is -5.4% (inactive).
Turning to `COP(=S)(OC)Oc1ccc(Sc2ccc(OP(=S)(OC)OC)cc2)cc1`, the parasite load remaining in experiment [5] was 25% (inactive). The viability (commonly a read-out of living cells in per cent, often relative to untreated cells) in [5] was found to be 137%. In addition, the nuclear beta-catenin stimulation was 5.7% (inactive) in [2] (at 10 µM) and -0.8% in [2] (stimulation, at 2 µM). Moreover, the insulin secretion stimulation in experiment [3] is 0.05% (inactive). The GLP1 secretion stimulation in experiment [4] is -8.7% (inactive). Also, in [1], the inhibition is -4.06% (inactive). In addition, in experiment [6] (actives lie on both sides), the red/green cell ratio (normalised) is 0.91 (inactive). Further, the normalised cell number stood at 1.08 in experiment [6] (measured here: epithelial PC-3E GFP cell survival) and 0.98 in experiment [6] (measured here: mesenchymal TEM4-18 mCherry cell survival). Moreover, the fold change in experiment [7] (stronger effect = lower value) was 0.838 (inactive); in experiment [7] (setting [20]) it was 1.68. In addition, the cell count amounted to 9320 in experiment [7] (setting [21]) and 11100 in experiment [7] (setting [22]).
Regarding `CCC1(O)CC(OC2CC(N(C)C)C(O)C(C)O2)c2c(cc3c(c2O)C(=O)c2c(O)ccc(O)c2C3=O)C1C(=O)OC` (centres undefined), the inhibition in experiment [1] was -0.278% (inactive).
Still for that read-out and setting: in the case of `CCCC(C)C1(CC)C(=O)NC(=S)NC1=O` (centres undefined) it was -1.13% (inactive).
In the case of `CC(C)(C)c1ccc(O)cc1`, the insulin secretion stimulation in experiment [3] was 0% (inactive). In addition, the viability decrease in experiment [8] is -1.5% (inactive). Moreover, the tube area decrease in experiment [9] is -21.2% (inactive). In addition, the GLP1 secretion stimulation in experiment [4] was 3.8% (inactive). The inhibition of viability in experiment [10] was 7.9% (inactive). In addition, the viability decrease (inhibition) in experiment [11] was 15.7% (inactive); in [12] it was 4.65% (inactive).
On to `C=C1C([C@]2(C)C(CC(=O)OC)[C@@](C)(COC(C)=O)OC(=O)C[C@@H]2OC(C)=O)[C@@H](OC=O)[C@H](OC(=O)C(OC(C)=O)C(C)CC)[C@@]2(C)[C@H](c3ccoc3)CC(=O)C12O` (some centres undefined), for which the inhibition in experiment [1] is -6.98% (inactive).
With `CC(=O)OC1CC2(C)C(c3ccoc3)CC3OC32C2(C)C(=O)C(O)=C3C(C)(C)C(=O)C=CC3(C)C12` (centres undefined), the inhibition in [1] was 9.52% (inactive).
With `COc1ccc2c(c1OC)C(=O)O[C@H]2[C@@H]1c2cc3c(cc2CCN1C)OCO3`, the values for the inhibition in experiment [13] and in experiment [1] were -3% (inactive) and -1.62% (inactive), respectively. Moreover, in [14], the fluorescence ratio (interference) is 1 (inactive). Besides, the nuclear beta-catenin stimulation was -0.8% (inactive) in [2] (at 10 µM) and 7.9% in [2] (stimulation, at 2 µM). The viability decrease in [8] is 19.2% (inactive). In experiment [10], the inhibition of viability is 19.8% (inactive). For the same compound, the viability decrease (inhibition) is 3.5% (inactive) in [11] and -6.5% (inactive) in experiment [12]. For the same compound, in [15], the remaining activity (usually the signal under treatment as a percentage of the control signal) is 110% (inactive). For the same compound, the figures for the fold change in experiment [7] (stronger effect = lower value) and in experiment [7] (setting [20]) were 0.977 (inactive) and 1.1, respectively. In addition, the cell count amounted to 10700 in [7] (setting [21]) and 10900 in [7] (setting [22]). Moreover, in experiment [16], the z-score is 0.055 (inactive).
As to `Fc1cc(Br)ccc1CBr`, the nuclear beta-catenin stimulation in [2] (at 10 µM) was -0.7% (inactive); in experiment [2] (stimulation, at 2 µM) it was 13%. Also, the viability decrease in experiment [8] is 3.1% (inactive). In experiment [9], the tube area decrease is -4.2% (inactive). For the same compound, in experiment [10], the inhibition of viability is -1.5% (inactive). The results for the viability decrease (inhibition) in experiment [11] and in experiment [12] were 5.9% (inactive) and 9.1% (inactive), respectively.
Take `CN1C[C@H](CNC(=O)OCc2ccccc2)C[C@@H]2c3cccc4c3c(cn4C)C[C@H]21`: the survival in experiment [17] was 2.67 (inactive). Further, the parasite load remaining in experiment [5] is 77.5% (inactive) and 64.4% (inactive). The viability in experiment [5] is 74.4% and 69.2%. The inhibition in [13] is -2% (inactive); in experiment [1] it was -7.03% (inactive). The fluorescence ratio (interference) in experiment [14] was 1 (inactive). Also, the nuclear beta-catenin stimulation in experiment [2] (at 10 µM) was 53.7% (active); in experiment [2] (stimulation, at 2 µM) it was 5.7%. Besides, the viability decrease in experiment [8] was 93.3% (active). In experiment [10], the inhibition of viability is 94% (active). Besides, the results for the viability decrease (inhibition) in [11] and in [12] were 101% (active) and 92.2% (active), respectively. Also, the remaining activity in experiment [15] was 130% (inactive). In addition, the fold change in experiment [7] (stronger effect = lower value) was 0.705 (inactive) and 0.866 (inactive) and 0.969 (inactive); in experiment [7] (setting [20]), 1.05 and 1.44 and 0.756. Further, the cell count in experiment [7] (setting [21]) was 1820 and 6760 and 7430; in experiment [7] (setting [22]), 2580 and 7810 and 7670. Moreover, the z-score in experiment [18] (MELAS cybrid survival, CellTiter-Glo 48 h, stronger effect = higher value) was 0.443 (inactive); in [18] (Rieske KO mouse fibroblast survival, CellTiter-Glo 72 h), 0.114; in experiment [16], -1.27 (inactive) and -0.62 (inactive). Also, in experiment [19], the remaining NAD was 10 nM (inactive).
